# According to PubChem BioAssay AID1159580 (chemical genetic matrix, 2015):
# Several values for one entry are separate records, joined by “and”; a condition that tells them apart may be missing. Equal entries are not always repeated. Among all 5,500 compounds or so, about 2,000 (36%) were called active. About 18% were inconclusive and are not listed. No stated cut-off is given here; in the data, active means normalized growth mostly below about 0.91 (no sharp cut-off); inconclusive means no clear call, values can overlap the other calls; inactive means mostly above about 0.92. This is one part of the list.
# Test: chemical genetic growth profiling, strain panel (AID 1159580);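 further: tested at 20 µM; growth read once vehicle control cultures reached saturation at 30 °C; 1 = growth at the plate median or of vehicle wells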
# Conditions: growth OD
# [1] = S. cerevisiae deletion strains, locus YAL013W, strain DEP1, stronger effect = lower value
# [2] = S. cerevisiae deletion strains, locus YBR229C, strain ROT2, stronger effect = lower value
# [3] = S. cerevisiae deletion strains, locus YDL101C, strain DUN1, stronger effect = lower value
# [4] = S. cerevisiae deletion strains, locus YDR150W, strain NUM1, stronger effect = lower value
# [5] = S. cerevisiae deletion strains, locus YEL061C, strain CIN8, stronger effect = lower value
# [6] = S. cerevisiae deletion strains, locus YGR078C, strain PAC10, stronger effect = lower value
# [7] = S. cerevisiae deletion strains, locus YHR030C, strain SLT2, stronger effect = lower value
# [8] = S. cerevisiae deletion strains, locus YJR043C, strain POL32, stronger effect = lower value
# [9] = S. cerevisiae deletion strains, locus YJR075W, strain HOC1, stronger effect = lower value
# [10] = S. cerevisiae deletion strains, locus YKL190W, strain CNB1, stronger effect = lower value
# [11] = S. cerevisiae deletion strains, locus YLR039C, strain RIC1, stronger effect = lower value
# [12] = S. cerevisiae deletion strains, locus YLR262C, strain YPT6, stronger effect = lower value
# [13] = S. cerevisiae deletion strains, locus YNL322C, strain KRE1, stronger effect = lower value
# [14] = S. cerevisiae deletion strains, locus YPL055C, strain LGE1, stronger effect = lower value
# [15] = S. cerevisiae deletion strains, locus YPL241C, strain CIN2, stronger effect = lower value
smiles,measurement,setting,value
Cc1noc(C)c1C(=O)N1CCN(c2ncc(C(F)(F)F)cc2Cl)CC1,normalized growth,[1],0.994 (inactive)
same,normalized growth,[2],0.988 (inactive)
same,normalized growth,"S. cerevisiae deletion strains, locus YCL061C, strain MRC1, stronger effect = lower value",0.993 (inactive)
same,normalized growth,[3],0.977 (inactive)
same,normalized growth,[4],0.897 (inactive)
same,normalized growth,[5],0.975 (inactive)
same,normalized growth,[6],0.994 (inactive)
same,normalized growth,[7],1.07 (inactive)
same,normalized growth,"S. cerevisiae deletion strains, locus YHR087W, strain rtc3, stronger effect = lower value",0.975 (inactive)
same,normalized growth,[8],0.998 (inactive)
same,normalized growth,[9],0.972 (inactive)
same,normalized growth,[10],1 (inactive)
same,normalized growth,[11],0.995 (inactive)
same,normalized growth,"S. cerevisiae deletion strains, locus YLR058C, strain SHM2 (second series), stronger effect = lower value",1 (inactive)
same,normalized growth,"S. cerevisiae deletion strains, locus YLR085C, strain ARP6, stronger effect = lower value",0.982 (inactive)
same,normalized growth,[12],0.979 (inactive)
same,normalized growth,"S. cerevisiae deletion strains, locus YML094W, strain GIM5, stronger effect = lower value",0.968 (inactive)
same,normalized growth,"S. cerevisiae deletion strains, locus YMR219W, strain ESC1, stronger effect = lower value",1 (inactive)
same,normalized growth,"S. cerevisiae deletion strains, locus YMR263W, strain SAP30, stronger effect = lower value",1.01 (inactive)
same,normalized growth,"S. cerevisiae deletion strains, locus YNL128W, strain TEP1, stronger effect = lower value",0.99 (inactive)
same,normalized growth,"S. cerevisiae deletion strains, locus YNL153C, strain GIM3, stronger effect = lower value",0.986 (inactive)
same,normalized growth,"S. cerevisiae deletion strains, locus YNL298W, strain CLA4 (second series), stronger effect = lower value",1.02 (inactive)
same,normalized growth,[13],0.989 (inactive)
same,normalized growth,"S. cerevisiae deletion strains, locus YNR030W, strain Alg12, stronger effect = lower value",0.97 (inactive)
same,normalized growth,"S. cerevisiae deletion strains, locus YOL006C, strain TOP1, stronger effect = lower value",0.99 (inactive)
same,normalized growth,[14],0.933 (inactive)
same,normalized growth,[15],1.1 (inactive)
same,normalized growth,"S. cerevisiae deletion strains, locus YPR135W, strain CTF4, stronger effect = lower value",0.942 (inactive)
same,normalized growth,"S. cerevisiae strains, strain wild type, stronger effect = lower value",0.993 (inactive)
O=C(COc1ccc(Cl)cc1)N1CCN(Cc2ccc3c(c2)OCO3)CC1,normalized growth,[1],0.989 (inactive)
same,normalized growth,"S. cerevisiae deletion strains, locus YBR021W, strain FUR4, stronger effect = lower value",0.977 (inactive)
same,normalized growth,[2],0.98 (inactive)
same,normalized growth,"S. cerevisiae deletion strains, locus YCL029C, strain bik1, stronger effect = lower value",0.979 (inactive)
same,normalized growth,"S. cerevisiae deletion strains, locus YDL035C, strain GPR1, stronger effect = lower value",0.93 (inactive)
same,normalized growth,"S. cerevisiae deletion strains, locus YDL074C, strain BRE1, stronger effect = lower value",1 (inactive)
same,normalized growth,[3],0.985 (inactive)
same,normalized growth,"S. cerevisiae deletion strains, locus YDL134C, strain PPH21, stronger effect = lower value",0.958 (inactive)
same,normalized growth,"S. cerevisiae deletion strains, locus YDL185W, strain tfp1, stronger effect = lower value",0.962 (inactive)
same,normalized growth,"S. cerevisiae deletion strains, locus YDL192W, strain arf1, stronger effect = lower value",0.945 (inactive)
same,normalized growth,"S. cerevisiae deletion strains, locus YDR101C, strain arx1, stronger effect = lower value",1.01 (inactive)
same,normalized growth,[4],0.976 (inactive)
same,normalized growth,"S. cerevisiae deletion strains, locus YDR162C, strain NBP2, stronger effect = lower value",0.918 (inactive)
same,normalized growth,"S. cerevisiae deletion strains, locus YDR318W, strain mcm21, stronger effect = lower value",0.921 (inactive)
same,normalized growth,"S. cerevisiae deletion strains, locus YDR388W, stronger effect = lower value",0.972 (inactive)
same,normalized growth,"S. cerevisiae deletion strains, locus YDR502C, strain sam2, stronger effect = lower value",0.908 (active)
same,normalized growth,[5],0.985 (inactive)
same,normalized growth,"S. cerevisiae deletion strains, locus YER110C, stronger effect = lower value",0.962 (inactive)
same,normalized growth,"S. cerevisiae deletion strains, locus YER155C, strain BEM2, stronger effect = lower value",1.02 (inactive)
same,normalized growth,"S. cerevisiae deletion strains, locus YER167W, strain BCK2, stronger effect = lower value",0.987 (inactive)
same,normalized growth,"S. cerevisiae deletion strains, locus YGL078C, strain dbp3, stronger effect = lower value",1 (inactive)
same,normalized growth,"S. cerevisiae deletion strains, locus YGL086W, strain mad1, stronger effect = lower value",0.973 (inactive)
same,normalized growth,"S. cerevisiae deletion strains, locus YGL248W, strain PDE1, stronger effect = lower value",0.983 (inactive)
same,normalized growth,[6],0.952 (inactive)
same,normalized growth,"S. cerevisiae deletion strains, locus YGR135W, strain pre9, stronger effect = lower value",0.825 (active)
same,normalized growth,"S. cerevisiae deletion strains, locus YGR252W, strain gcn5, stronger effect = lower value",0.938 (inactive)
same,normalized growth,[7],0.954 (inactive) and 0.981 (inactive)
same,normalized growth,"S. cerevisiae deletion strains, locus YHR079C, strain IRE1 (second series), stronger effect = lower value",0.977 (inactive)
same,normalized growth,"S. cerevisiae deletion strains, locus YHR079C, strain IRE1, stronger effect = lower value",0.972 (inactive)
same,normalized growth,"S. cerevisiae deletion strains, locus YHR094C, strain hxt1, stronger effect = lower value",0.978 (inactive)
same,normalized growth,"S. cerevisiae deletion strains, locus YHR129C, strain ARP1, stronger effect = lower value",0.977 (inactive)
same,normalized growth,"S. cerevisiae deletion strains, locus YHR200W, strain rpn10, stronger effect = lower value",0.976 (inactive)
same,normalized growth,"S. cerevisiae deletion strains, locus YIL066C, strain RNR3, stronger effect = lower value",0.887 (inactive)
same,normalized growth,"S. cerevisiae deletion strains, locus YIL073C, strain SPO22, stronger effect = lower value",0.827 (inactive)
same,normalized growth,"S. cerevisiae deletion strains, locus YIL125W, strain kgd1, stronger effect = lower value",1 (inactive)
same,normalized growth,"S. cerevisiae deletion strains, locus YIR030C, strain dcg1, stronger effect = lower value",0.973 (inactive)
same,normalized growth,"S. cerevisiae deletion strains, locus YJL095W, strain BCK1, stronger effect = lower value",0.773 (active) and 0.983 (inactive)
same,normalized growth,"S. cerevisiae deletion strains, locus YJL134W, strain LCB3, stronger effect = lower value",0.977 (inactive)
same,normalized growth,"S. cerevisiae deletion strains, locus YJL168C, strain set2, stronger effect = lower value",0.98 (inactive)
same,normalized growth,"S. cerevisiae deletion strains, locus YJL187C, strain SWE1 (second series), stronger effect = lower value",0.932 (inactive)
same,normalized growth,[8],1.08 (inactive)
same,normalized growth,"S. cerevisiae deletion strains, locus YJR066W, strain TOR1, stronger effect = lower value",0.916 (inactive)
same,normalized growth,[9],0.943 (inactive)
same,normalized growth,"S. cerevisiae deletion strains, locus YKL009W, strain mrt4, stronger effect = lower value",0.987 (inactive)
same,normalized growth,"S. cerevisiae deletion strains, locus YKL068W, stronger effect = lower value",0.983 (inactive)
same,normalized growth,"S. cerevisiae deletion strains, locus YKL085W, strain MDH1 (second series), stronger effect = lower value",0.98 (inactive)
same,normalized growth,"S. cerevisiae deletion strains, locus YKL085W, strain MDH1, stronger effect = lower value",0.98 (inactive)
same,normalized growth,[10],0.976 (inactive)
same,normalized growth,"S. cerevisiae deletion strains, locus YKR001C, strain vps1, stronger effect = lower value",1.04 (inactive)
same,normalized growth,[11],0.738 (inactive)
same,normalized growth,"S. cerevisiae deletion strains, locus YLR058C, strain SHM2, stronger effect = lower value",0.962 (inactive)
same,normalized growth,"S. cerevisiae deletion strains, locus YLR102C, strain apc9, stronger effect = lower value",0.986 (inactive)
same,normalized growth,"S. cerevisiae deletion strains, locus YLR113W, strain HOG1, stronger effect = lower value",1 (inactive)
same,normalized growth,[12],0.668 (inactive)
same,normalized growth,"S. cerevisiae deletion strains, locus YLR268W, strain sec22, stronger effect = lower value",0.911 (inactive)
same,normalized growth,"S. cerevisiae deletion strains, locus YLR330W, strain CHS5, stronger effect = lower value",0.979 (inactive)
same,normalized growth,"S. cerevisiae deletion strains, locus YLR342W, strain FKS1 (second series), stronger effect = lower value",0.902 (inactive)
same,normalized growth,"S. cerevisiae deletion strains, locus YLR371W, strain rom2, stronger effect = lower value",0.985 (inactive)
same,normalized growth,"S. cerevisiae deletion strains, locus YLR418C, strain cdc73, stronger effect = lower value",0.864 (inactive)
same,normalized growth,"S. cerevisiae deletion strains, locus YML016C, strain PPZ1, stronger effect = lower value",0.97 (inactive)
same,normalized growth,"S. cerevisiae deletion strains, locus YML032C, strain rad52, stronger effect = lower value",0.952 (inactive)
same,normalized growth,"S. cerevisiae deletion strains, locus YML124C, strain tub3, stronger effect = lower value",0.998 (inactive)
same,normalized growth,"S. cerevisiae deletion strains, locus YMR078C, strain ctf18, stronger effect = lower value",0.971 (inactive)
same,normalized growth,"S. cerevisiae deletion strains, locus YMR223W, strain ubp8, stronger effect = lower value",0.898 (active)
same,normalized growth,"S. cerevisiae deletion strains, locus YMR307W, strain GAS1, stronger effect = lower value",1.01 (inactive)
same,normalized growth,"S. cerevisiae deletion strains, locus YNL067W, strain RPL9B, stronger effect = lower value",0.957 (inactive)
same,normalized growth,"S. cerevisiae deletion strains, locus YNL183C, strain NPR1, stronger effect = lower value",0.918 (inactive)
same,normalized growth,"S. cerevisiae deletion strains, locus YNL233W, strain BNI4, stronger effect = lower value",0.941 (inactive)
same,normalized growth,"S. cerevisiae deletion strains, locus YNL250W, strain rad50, stronger effect = lower value",0.981 (inactive)
same,normalized growth,"S. cerevisiae deletion strains, locus YNL271C, strain bni1, stronger effect = lower value",0.988 (inactive)
same,normalized growth,"S. cerevisiae deletion strains, locus YNL298W, strain CLA4, stronger effect = lower value",0.983 (inactive)
same,normalized growth,"S. cerevisiae deletion strains, locus YNL307C, strain MCK1, stronger effect = lower value",0.9 (active)
same,normalized growth,[13],0.976 (inactive)
same,normalized growth,"S. cerevisiae deletion strains, locus YNR052C, strain pop2, stronger effect = lower value",0.943 (inactive)
same,normalized growth,"S. cerevisiae deletion strains, locus YOL012C, strain htz1",1.78 (inactive)
same,normalized growth,"S. cerevisiae deletion strains, locus YOL147C, strain pex11, stronger effect = lower value",0.962 (inactive)
same,normalized growth,"S. cerevisiae deletion strains, locus YOR061W, strain CKA2, stronger effect = lower value",0.971 (inactive)
same,normalized growth,"S. cerevisiae deletion strains, locus YOR069W, strain VPS5, stronger effect = lower value",0.973 (inactive)
same,normalized growth,"S. cerevisiae deletion strains, locus YOR136W, strain idh2, stronger effect = lower value",0.992 (inactive)
same,normalized growth,"S. cerevisiae deletion strains, locus YOR144C, strain elg1, stronger effect = lower value",0.993 (inactive)
same,normalized growth,"S. cerevisiae deletion strains, locus YOR184W, strain ser1, stronger effect = lower value",0.845 (active)
same,normalized growth,"S. cerevisiae deletion strains, locus YOR231W, strain MKK1, stronger effect = lower value",0.999 (inactive)
same,normalized growth,"S. cerevisiae deletion strains, locus YOR316C, strain cot1, stronger effect = lower value",0.984 (inactive)
same,normalized growth,[14],0.998 (inactive)
same,normalized growth,[15],0.974 (inactive)
same,normalized growth,"S. cerevisiae deletion strains, locus YPL256C, strain CLN2, stronger effect = lower value",0.97 (inactive)
same,normalized growth,"S. cerevisiae deletion strains, locus YPR119W, strain clb2, stronger effect = lower value",0.989 (inactive)
same,normalized growth,"S. cerevisiae deletion strains, locus YPR141C, strain kar3, stronger effect = lower value",0.988 (inactive)
same,normalized growth,"S. cerevisiae deletion strains, locus YPR163C, strain tif3, stronger effect = lower value",0.955 (inactive)
same,normalized growth,"S. cerevisiae deletion strains, locus YPR167C, strain met16, stronger effect = lower value",0.987 (inactive)
same,normalized growth,"S. cerevisiae deletion strains, strain wtn01, stronger effect = lower value",0.905 (inactive)
